RE007 growth inh = less growth of the S. pombe RE007 Vpr strain. 360,000 tested, 0.21% active. S. pombe RE007 Vpr strain, BacTiter-Glo ATP luminescence, 24 h. Potency, µM (series often up to 92.2 µM), for the others: top-dose activity change, negative = less growth, most hits filed as inhibitors; active = well fitted falling curve with a large enough effect; inconclusive = small, poorly fitted or top-dose-only effect; inactive = no such curve, though single readings can be large or run the other way; note: % is set by controls: 0 for no effect and ±100 for the full control effect; nearly all actives have a fitted effect of over 50% in size
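Fission yeast RE007 carrying one integrated HIV-1 vpr copy, seeded at OD 0.01 in PMG+AL medium with 23 nL pinned compound. Grown 24 h at 30 degrees; viability read by BacTiter-Glo luminescence after 5 min.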
Pf growth 96h = P. falciparum growth inhibition at 96 hours; Potency, µM (highest dose often 28.7 µM), inactives show at the top dose activity change, negative = inhibition, hits mostly inhibitors; P. falciparum luciferase reporter growth, 96 h; AID 504834; 320,000 tested, 6.9% active; active = well fitted inhibition curve with a large enough effect; inconclusive = small, poorly fitted or top-dose-only effect, or another doubt; inactive = no such curve, though single readings can be large or run the other way; note: % is set by controls: 0 for no effect and ±100 for the full control effect
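P. falciparum expressing integrated firefly luciferase, in erythrocytes at 2% hematocrit, 0.05% parasitemia, incubated with compounds 96 h at 37 C, 5% CO2. Growth inhibition read as loss of luminescence; two-generation exposure targets delayed-death apicoplast inhibitors.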
SARS PLP yeast = SARS-CoV PLP inhibition in yeast; Potency, µM (highest dose often 32.9 µM), for the others: top-dose activity, positive = growth rescue, actives largely listed as activators; 330,000 tested, 0.19% active; S. cerevisiae expressing SARS-CoV PLpro, growth rescue; note: 0% is about no effect; nearly all actives have a fitted effect of over 55% in size
Pf growth 48h = inhibits P. falciparum growth in the first generation, 48 h. Potency, µM (series often up to 28.7 µM), without a hit: top-dose activity change, negative = inhibition, most hits filed as inhibitors. P. falciparum luciferase growth in erythrocytes, 48 h. AID 504832. 310,000 tested, 5.9% active; active = well fitted inhibition curve with a large enough effect; inconclusive = small, poorly fitted or top-dose-only effect, or another doubt; inactive = no such curve, though single readings can be large or run the other way; note: % is set by controls: 0 for no effect and ±100 for the full control effect
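Parasite viability was followed by luminescence of a genomically integrated firefly luciferase. Cultures held 0.1% parasitemia at 2% hematocrit (final), incubated under 5% CO2 at 37 C.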
NS1 function inh = inhibitors of influenza NS1 protein function. 270,000 tested, 0.4% active. Potency, µM (top dose mostly 46.1 µM), inactives show top-dose activity, positive = more growth; note: actives are rising curves; nearly all actives have a fitted effect of over 50% in size
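S. cerevisiae expressing influenza A NS1, grown in glucose, washed, then diluted 1:100 into pH 6.0 -URA galactose medium with 23 nl compound. Growth recovery read as OD600; NS1-free strain serves as control.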
An asterisk follows results filed as active; ? = inconclusive; nt = no result shown; [ ] = remark or other dose. Hits are enriched below; roughly 9.5% of the tested compounds scored in any of these assays. Unless noted, calls come from the whole dose curve. Potency is the fitted concentration of half-maximal effect.

SMILES | RE007 growth inh | Pf growth 96h | SARS PLP yeast | Pf growth 48h | NS1 function inh
Cc1ccc(-n2c(SCC(=O)Nc3cccc(S(=O)(=O)NC4=NCCCCC4)c3)nc3ccccc3c2=O)cc1C | nt | ? | -4% | ? | 9%
COc1cc(C#Cc2c(-c3cncn3C)n(C)c3ccc(-c4cc(OC)c(OC)c(OC)c4)cc23)cc(OC)c1 | 0% | nt | -4% | nt | nt
COc1cc(C(=O)OCC(=O)N2CCC(Cc3ccccc3)CC2)cc(OC)c1OC | 2% | -1% | nt | -20% | nt
COc1ccc(Cl)cc1C1=NOC2(CCC2)C(=O)N1Cc1ccc(NC(C)=O)cc1 | -4%[18.4 µM] | nt | nt | nt | nt
CCCCNC(=O)N(O)C1N(CCCC)C(=O)N(CC(=O)OC)C1(C)C (stereo unspecified) | -16% | 5.2µM* | -23% | -9% | 0%
COc1cc(/C=N/NC(=O)C2c3ccccc3Oc3ccccc32)ccc1O | 4% | 13µM* | 5% | ? | 3%
O=C1CCN(Cl)C(=O)N1Cl | -8% | nt | nt | nt | nt
CCc1ccc(NC(=O)CSc2nnnn2C)cc1 | 12% | 15% | -2% | 141% | -5%
O=C(O)c1cccc(NC(=S)N/N=C/c2cccc(O)c2)c1 | -8% | 16% | 1% | -84% | nt
COc1ccc(N(CC(=O)NCc2ccc(F)cc2)C(=O)c2snc(C(N)=O)c2N)cc1 | -16% | -13% | 16µM* | -6% | 1%
CO[C@@]12[C@H](COC(N)=O)C3=C(C(=O)C(C)=C(N)C3=O)N1C[C@@H]1N[C@@H]12 | 0% | 5.2µM* | nt | 13µM* | nt
CCC(CO)(C(=O)OC1CC2CCC(C1)N2C)c1ccccc1 (stereo unspecified) | 5% | 12µM* | 6% | -20% | -5%
COc1cc(CNCCc2c[nH]c3ccccc23)cc(Cl)c1OCC(N)=O | -10% | -13% | 5% | ? | 3%
Cc1nc2cc(CO)ccc2n1C | 10% | 9.3µM* | -1% | 7% | -10%
Cc1ccc2c(c1)C1CN(C)CCC1N2C(=O)c1cccnc1Cl (stereo unspecified) | -7% | 47% | -1% | -15% | -1%
Cc1c(CN(C)C(=O)/C=C/c2ccc([N+](=O)[O-])cc2)cnn1C | -11% | 244% | 15% | -2% | 6%
CC1=C(C(=O)Nc2ccccc2C(=O)NCCCOC(C)C)SCCO1 | 11% | 4.1µM* | 1% | 0% | -3%
COc1ccc(NC(=O)c2ccco2)cc1NC(=O)c1ccccc1[N+](=O)[O-] | 10% | 17% | 1% | 24% | -8%
CN1CCC2CC1c1cc(-c3ccc(C(F)(F)F)cc3)ccc12 (stereo unspecified) | -9% | nt | nt | nt | nt
Cc1nn(-c2ccccc2)c2sc(C(=O)c3c(N)n(C)c(=O)n(C)c3=O)cc12 | 5% | ? | 6% | 1.5µM* | 11%
O=C(CCn1cnnn1)Nc1ccccc1F | ? | 4.7µM* | 0% | 13% | nt
COc1ccc(CCn2c(C)cc(C(=O)CSc3nc(N)cc(=O)[nH]3)c2C)cc1 | 6% | 9.3µM* | 4% | ? | 16%
C=CCn1c(CSCc2ccc(Cl)cc2Cl)nnc1SCC(=O)Nc1ccc(C(=O)O)cc1 | 8% | -8% | 0% | -4% | 13%
COc1cc2c(cc1OC)C(C)N(C(=O)c1cc3c(C)cc(C)cc3[nH]1)CC2 (stereo unspecified) | -7% | 13µM* | -6% | 10µM* | -26%
Cc1nc2ccc(NC(=O)[C@@H](NC(=O)c3c(F)cccc3F)C(C)C)cc2s1 | 0% | ? | 5% | 2.1µM* | nt
O=C(N/N=C/c1ccccn1)c1ccc(N/N=C/c2ccccn2)cc1 | 9% | ? | -1% | ? | nt
Cc1cc(C)n(C(=O)/C(C#N)=N/Nc2cc(Cl)cc(Cl)c2)n1 | -15% | ? | -32% | 12µM* | nt
